The source made the active and inactive calls. How the source made its calls: active means hit-call score of the fitted dose curve at least 0.9, where 1 is the maximum; inconclusive means response in the unintended direction; inactive means score below 0.9.
assay: Tanguay_ZF_120hpf_MORT_legacy: (Legacy) Oregon State University Tanguay Lab 120 Hour Post-fertilization zebrafish Assay for Mortality (AID 2283633)
Outline: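 Static waterborne exposure from 6 to 120 hpf at 28C of single dechorionated wild-type (5D) embryos per well, 0.64% DMSO final. Death recorded present/absent by brightfield at 24 and 120 hpf.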

With `NC(N)=O` as the molecule, how does the outcome read?
Its outcome is “inactive”.

For `Cc1ccc(S(=O)(=O)NC(=O)NN2CCCCCC2)cc1`, which outcome is on record?
The outcome was “inactive”.

Which outcome does the source give for `Cc1nccn1-c1ccc(Sc2cccc(C3(C(N)=O)CCOCC3)c2)cc1` here?
Its outcome is “inactive”.

With `OCc1ccccc1` as the molecule, how does the outcome read?
Its outcome is “inactive”.

With `NC(=O)N(O)[C@@H]1COc2cc(OCc3ccccc3)ccc21` as the molecule, how does the outcome read?
The outcome was “inactive”.

Which outcome does the source give for `COc1cc(C(C)C)c2c(c1)S(=O)(=O)N(COc1cc(=O)n3cccc(OCCN4CCCCC4)c3n1)C2=O` here?
The outcome was “inactive”.

Which outcome does the source give for `Cc1nc(-c2ccccn2)ncc1C(=O)Nn1cc(C)c2cc(F)ccc21` here?
The outcome was “inactive”.

With `CCN(CC)C(=S)SSC(=S)N(CC)CC` as the molecule, how does the outcome read?
Its outcome is “inactive”.

Which outcome does the source give for `O=S(=O)(O)c1ccc(N=Nc2c(O)ccc3cc(S(=O)(=O)O)ccc23)cc1` here?
Its outcome is “inactive”.

With `O=C(O)[C@H](O)[C@@H](O)C(=O)O` as the molecule, how does the outcome read?
The outcome was “inactive”.

For `OC[C@H]1O[C@@H]2O[C@H]3[C@H](O)[C@@H](O)[C@@H](O[C@H]4[C@H](O)[C@@H](O)[C@@H](O[C@H]5[C@H](O)[C@@H](O)[C@@H](O[C@H]6[C@H](O)[C@@H](O)[C@@H](O[C@H]7[C@H](O)[C@@H](O)[C@@H](O[C@H]1[C@H](O)[C@H]2O)O[C@@H]7CO)O[C@@H]6CO)O[C@@H]5CO)O[C@@H]4CO)O[C@@H]3CO`, which outcome is on record?
Its outcome is “inactive”.

With `COc1cc2c(c(OC)c1OC)-c1ccc(OC)c(=O)cc1[C@@H](NC(C)=O)CC2` as the molecule, how does the outcome read?
The outcome was “inactive”.

With `CCCC(CCC)C(=O)O` as the molecule, how does the outcome read?
The outcome was “inactive”.

With `CC(C)CC(C)O` (stereo unspecified) as the molecule, how does the outcome read?
The outcome was “inactive”.

For `OCC(CO)(CO)CO`, which outcome is on record?
The outcome was “inactive”.

For `OCCNCCO`, which outcome is on record?
Its outcome is “inactive”.

From PubChem BioAssay (EPA / NIEHS)
